The text below walks through data of PubChem BioAssay.

The inhibition is the percentage by which the read-out fell short of the control.

Molecules are shown by their SMILES. Unmarked numbers belong to inactive results. How the calls were made is not given here.

This test has as its target Pantothenate synthetase (Mycobacterium tuberculosis (strain ATCC 25618 / H37Rv)) (UniProt P9WIL5). Description: Recombinant Mtb pantothenate synthetase (PanC) inhibitors, coupled enzyme, confirmatory (AID 375).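 Further: 0% = full reaction with vehicle and 100% = no enzyme background.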 Conditions: coupled enzyme assay; at 10 µM, active compounds read high.

Pantothenate synthetase (Mycobacterium tuberculosis (strain ATCC 25618 / H37Rv)), sequence (P9WIL5 whole entry, looked up): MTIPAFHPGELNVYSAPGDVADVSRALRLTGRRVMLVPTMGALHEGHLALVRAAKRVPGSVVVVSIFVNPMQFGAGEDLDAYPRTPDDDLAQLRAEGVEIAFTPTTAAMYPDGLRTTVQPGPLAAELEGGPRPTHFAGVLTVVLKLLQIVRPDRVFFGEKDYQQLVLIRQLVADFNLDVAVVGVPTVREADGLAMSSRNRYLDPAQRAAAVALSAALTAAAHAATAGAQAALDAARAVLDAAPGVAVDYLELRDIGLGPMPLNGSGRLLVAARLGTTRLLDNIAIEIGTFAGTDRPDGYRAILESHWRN

With `CCOC(=O)NC1(NCc2ccccc2)Oc2ccccc2O1`, the inhibition was 0%.

Regarding `O=S(=O)(Nn1cnnc1)c1ccccc1Cl`, the inhibition is 0%.

`O=C(NC12CC3CC(CC(C3)C1)C2)c1cncc(O)c1`: the inhibition was 2%. On to `C=C(C)Cn1c(N2CCN(CC)CC2)nc2c1c(=O)[nH]c(=O)n2C`, for which the inhibition is 0%. For `CCOC(=O)CSc1nc2ccccc2n1CC(=O)N1CCN(c2ccccc2)CC1`, the inhibition was 0%. The same measure for `Cc1cc(NC(=O)Cn2cnc3c2c(=O)n(C)c(=O)n3C)n(-c2ccccc2)n1`: 0%; for `O=C(c1ccc(-c2ccccc2)cc1)N1CCN(c2ncccn2)CC1`: 8%. The same measure for `COc1ccc(C2=Nn3c(nnc3-c3cccnc3)SC2)cc1`: 0%; for `O=C1C2CC=CCC2C(=O)N1c1ccc(Cc2ccncc2)cc1` (centres undefined): 0%; for `CCOc1cccc(-c2nnc3sc(COc4ccc(OC)cc4)nn23)c1`: 4%. `CC(=O)NCc1nc2ccccc2n1C(C)C`: the inhibition was 0%.

With `COc1cccc(OC)c1C(=O)Nc1cccc(C(C)=O)c1`, the inhibition was 2%. As for `CCOc1ccc2nc(NC(=O)C(NS(=O)(=O)c3cccs3)C(C)C)sc2c1` (centres undefined), the inhibition was 0%. The figure for `COC(=O)c1cc(O)c(OCc2ccccc2)c(O)c1` is 0%; for `Cc1ccc(-c2nnc(-c3cccc(Br)c3)o2)cc1` it is 0%; for `CCCn1c(SCC(=O)Nc2ccccc2C(=O)OC)nc2c1c(=O)n(C)c(=O)n2C` it is 3%.

For `Cc1ccc(C(C)n2cc(C(=O)NCCN3CCN(C)CC3)nn2)cc1` (centres undefined), the inhibition was 0%. The figure for `CCOc1cc(C(=O)NCc2ccncc2)cc(OCC)c1OCC` is 9%; for `COc1ccc(/C(O)=C2/C(=O)C(=O)N(CCCN(C)C)C2c2ccc(Cl)cc2)cc1OC` (centres undefined) it is 3%. The figure for `CCC1(C)Cc2c(C#N)c(N)n(N)c(=S)c2CO1` (centres undefined) is 0%.

On to `COc1ccc(NS(=O)(=O)c2c(C)[nH]c(=O)[nH]c2=O)c(OC)c1`, for which the inhibition was 0%. The figure for `CCCCn1c(SCC(=O)c2ccc3c(c2)OCCO3)nnc1-c1ccco1` is 4%; for `COCCOC(=O)C1=C(C)Nc2ncnn2C1c1ccc(F)cc1` (centres undefined) it is 0%; for `O=C(NCc1ccc(Cl)cc1)c1ccc(COCC(F)(F)F)o1` it is 0%. The figure for `CC(C)(C)SCCNC(=O)COc1ccc(Cl)cc1` is 0%; for `COc1ccc2c(c1)[nH]c1c(=O)n(CC3CCCO3)cnc12` (centres undefined) it is 1%; for `COc1ccccc1-c1noc(-c2cccnc2)n1` it is 13%. The figure for `c1ccc(CNC2=NCCC2)nc1` is 0%; for `CC(c1ccco1)N(C(=O)c1ccc(S(=O)(=O)N2CCCCC2)cc1)c1ccccn1` (centres undefined) it is 2%. Regarding `CCOC(=O)c1c(NC(=O)c2ccn(CC)n2)sc2c1CCCC2`, the inhibition is 3%. The same measure for `Cc1nc(C)c(C(=O)C2=C(O)C(=O)N(CCCn3ccnc3)C2c2ccccc2)s1` (centres undefined): 1%. Turning to `COc1ccc(C)cc1NCc1cccc(OC)c1OC`, the inhibition is 0%. With `CCSc1nc(O)c(CC)c(=O)n1C(C)CC` (centres undefined), the inhibition is 3%.

Turning to `O=C(O)c1ccc(COc2c(F)c(F)cc(F)c2F)cc1`, the inhibition is 0%.

Consider `Fc1ccccc1-c1nc(NCCCN2CCOCC2)c2ccccc2n1`, for which the inhibition is 0%. The same measure for `Cc1ccc(C2/C(=C(/O)c3cnn(-c4ccccc4)c3C)C(=O)C(=O)N2CCN2CCOCC2)o1` (centres undefined): 1%; for `O=C(Nc1nnc(COc2ccc(F)cc2)s1)c1cccs1`: 5%; for `CS(=O)(=O)N(CC(=O)N1CCCCCC1)c1ccc(Br)cc1`: 0%.

As to `CCOCCCNC(=O)CS(=O)(=O)Cc1nc(-c2cccc(OC)c2)oc1C`, the inhibition is 0%. The same measure for `O=C(NCc1ccccc1)c1cc(-c2ccco2)on1`: 0%. The same measure for `O=C(CN1C(=O)C2C3C=CC(C3)C2C1=O)NCc1ccc2c(c1)OCO2` (centres undefined): 0%. The figure for `CC(=O)C1=C(O)C(=O)N(Cc2ccco2)C1c1ccc2c(c1)OCO2` (centres undefined) is 3%. Turning to `CCCCCn1c(CN2CCN(c3cccc(Cl)c3)CC2)nc2c1c(=O)n(C)c(=O)n2C`, the inhibition was 0%. For the compound `N#CC1=C(N)SC(N)=C(C#N)C1c1ccc(C(F)(F)F)cc1`, the inhibition is 0%.

`CCOc1ccc(N(C(C)C(=O)NC2CCCCCC2)S(C)(=O)=O)cc1` (centres undefined): the inhibition is 1%. For the compound `COC(=O)c1cc(OC)c(OC)cc1NC(=O)CC1CCCCC1`, the inhibition is 1%. The same measure for `CCCCNC(=O)Cn1c(=O)n(C)c2ccccc21`: 0%; for `CC1(C)Cc2c(c(-c3ccccc3)nc(N3CCCC3)c2C(N)=O)CO1`: 4%. The figure for `Cc1cccc(C(=O)N(C)c2nnc(-c3ccncc3)s2)c1` is 0%. The same measure for `CC(=O)NC(CCS(C)(=O)=O)C(=O)Nc1cccc2ccccc12` (centres undefined): 0%; for `Cc1nc2ccc(Br)cn2c1NC(C)(C)C`: 0%.

With `CCOC(=O)N1CCC(c2cc(=O)n3[nH]c(C)c(-c4ccc(F)cc4)c3n2)CC1`, the inhibition is 0%. The figure for `O=C(O)CC(NC(=O)c1ccccc1NC(=O)c1ccccc1)C(=O)O` (centres undefined) is 0%. The figure for `Cc1csc(NC(=O)CCn2c(=O)oc3ccccc32)n1` is 1%; for `CCCC(=O)N(c1ccc2oc(=O)sc2c1)S(=O)(=O)c1ccccc1` it is 0%; for `CCOC(=O)C1CCN(C(C)=C2C(=O)c3ccccc3C2=O)CC1` it is 2%. For the compound `COCCSc1ccccc1C(=O)Nc1nncs1`, the inhibition is 0%. The figure for `CC1CN(c2nc3ccccc3nc2C(C#N)C(=O)NCc2ccc3c(c2)OCO3)CC(C)O1` (centres undefined) is 0%.

As to `COc1ccc(-c2nnc(SCC(=O)Nc3sc4c(c3C#N)CCC4)n2CC2CCCO2)cc1` (centres undefined), the inhibition was 0%. The figure for `O=C(COc1ccccc1F)NC1CC1` is 3%; for `COCCCN1C(=O)C(=O)/C(=C(/O)c2ccc(OCC(C)C)cc2C)C1c1cccnc1` (centres undefined) it is 0%.

In the case of `OC(CNCCc1ccccc1)c1ccccc1` (centres undefined), the inhibition is 2%.

With `CC(C)N=c1cc2n(-c3ccc(Cl)cc3)c3ccccc3nc-2cc1Nc1ccc(Cl)cc1`, the inhibition is 0%. The same measure for `O=C(C1CCN(S(=O)(=O)c2cnc[nH]2)CC1)N1CCN(c2ncccn2)CC1`: 0%; for `COc1ccc(-c2nn3c(-c4cccc(C)c4)nnc3s2)cc1OC`: 4%. The same measure for `CCC1Oc2ccc(C)cc2N(CC(=O)N(Cc2cccnc2)Cc2ccc(C)o2)C1=O` (centres undefined): 4%; for `Fc1cc(F)c(F)c(SCCc2ccncc2)c1F`: 0%; for `Cc1ccc(S(=O)(=O)C(C#N)c2nc3ccccc3nc2OC(C)C)cc1` (centres undefined): 0%. The figure for `CCOC(=O)c1csc(NC(=O)C2CCCCC2)n1` is 2%; for `Cc1ccc(CSc2nc3c(c(=O)[nH]2)C(c2ccncc2)C2=C(CCCC2=O)N3)cc1` (centres undefined) it is 4%.

Regarding `C=CCn1cnc2c(NCc3ccccc3)ncnc21`, the inhibition is 4%. The figure for `CCOc1ccc(N(CC(=O)Nc2ccc(C)c(C)c2)S(=O)(=O)c2c(C)noc2C)cc1` is 0%; for `N#CC1=C(N)SC(N)=C(C#N)C1CCc1ccccc1` it is 8%; for `Cc1nc2sc(C(c3cccc(F)c3)N3CCN(C(=O)c4ccco4)CC3)c(O)n2n1` (centres undefined) it is 0%.
